The panel holds about 79,000 compounds, 15% with a hit somewhere; the sample as a whole holds those more often. Values without a mark were called inactive. Active and inactive are the calls of the source. No stated cut-off is given here; in the data, active means growth inhibition above about 70%; inactive means the rest.
Columns and labels:
[1] = NCI Yeast Anticancer Drug Screen. Data for the rad50 strain (AID 155);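 further: 0% = growth of vehicle-only cultures of the same strain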; settings: S. cerevisiae rad50 strain growth inhibition, active compounds read high
How it was run: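 Vehicle-treated cultures provide the reference for the growth inhibition reported for compound-exposed, repair-deficient yeast.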

[2] = NCI Yeast Anticancer Drug Screen. Data for the mec2-1 strain (AID 157); settings: S. cerevisiae mec2-1 strain, active compounds read high
How it was run: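 Strain: mec2-1 (DNA repair/cell cycle alteration). Compound exposure, then growth measured; inhibition expressed relative to vehicle.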

[3] = NCI Yeast Anticancer Drug Screen. Data for the sgs1 mgt1 strain (AID 161);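 further: 0% = growth of cultures given vehicle only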; settings: S. cerevisiae sgs1 mgt1 strain, active compounds read high
How it was run: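 Test agents were incubated with a DNA-repair-mutant yeast strain. Growth was then read and compared against vehicle-treated controls.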

[4] = NCI Yeast Anticancer Drug Screen. Data for the cln2 rad14 strain (AID 165);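 further: 0% = growth equal to vehicle treated cultures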; settings: S. cerevisiae cln2 rad14 strain, active compounds read high
How it was run: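 Compounds are applied to the cln2 rad14 yeast strain, and growth is then compared with that of vehicle-treated cultures to give inhibition.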

[5] = NCI Yeast Anticancer Drug Screen. Data for the bub3 strain (AID 167); settings: S. cerevisiae bub3 mutant strain, active compounds read high
How it was run: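 Mutant yeast screening strain plus compound; vehicle-treated cultures serve as the 0% inhibition reference.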

[6] = NCI Yeast Anticancer Drug Screen. Data for the wt2 strain (AID 169); settings: S. cerevisiae wt2 strain growth inhibition, active compounds read high
How it was run: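 This strain belongs to a panel of yeast strains with defined genetic alterations in DNA damage repair or cell cycle control. Compounds are applied, and growth inhibition is measured against vehicle-treated cultures.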

[7] = NCI Yeast Anticancer Drug Screen. Data for the mlh1 rad18 strain (AID 175); settings: S. cerevisiae mlh1 rad18 strain growth inhibition, active compounds read high
How it was run: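 Read-out is yeast growth inhibition, calculated against vehicle-only controls. The compound was applied to a strain engineered with DNA damage repair alterations.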

[8] = NCI Yeast Anticancer Drug Screen. Data for the wt1 strain (AID 149);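 further: 0% = growth of vehicle-treated wt1 cultures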; settings: S. cerevisiae wt1 strain (SPY 50644) growth inhibition, active compounds read high
How it was run: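 Each compound is tested on wt1 yeast and the loss of growth versus vehicle gives the inhibition value.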

[9] = NCI Yeast Anticancer Drug Screen. Data for the rad50EPP+ strain (AID 151);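 further: 0% = growth of vehicle-treated control cultures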; settings: S. cerevisiae rad50 mutant strain, active compounds read high
How it was run: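 Compounds were applied to the rad50EPP+ yeast strain, which bears a defined DNA repair alteration, and growth inhibition was determined relative to vehicle-treated cultures.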

[10] = NCI Yeast Anticancer Drug Screen. Data for the rad14 strain (AID 159);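 further: 0% = growth of vehicle-treated control cultures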; settings: S. cerevisiae rad14 strain growth inhibition, active compounds read high
How it was run: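 Inhibition of growth is reported for a repair-deficient yeast mutant following compound treatment, calculated relative to cultures that received vehicle.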

[11] = NCI Yeast Anticancer Drug Screen. Data for the CLN2oe strain (AID 163);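 further: 0% = growth of vehicle-only control cultures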; settings: S. cerevisiae CLN2oe strain, active compounds read high
How it was run: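 Growth of a genetically modified yeast strain is measured after compound exposure and compared with cultures given vehicle alone.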

[12] = NCI Yeast Anticancer Drug Screen. Data for the mlh1 strain (AID 171);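 further: 0% = growth of vehicle-treated control cultures of the same strain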; settings: S. cerevisiae mlh1 strain growth inhibition, active compounds read high
How it was run: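 Growth of the mutant yeast strain after compound exposure, expressed as inhibition relative to vehicle-only controls.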

[13] = NCI Yeast Anticancer Drug Screen. Data for the sgs1 strain (AID 173);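 further: 0% = growth of vehicle-only control cultures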; settings: S. cerevisiae sgs1 mutant, active compounds read high
How it was run: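 Growth of a yeast strain bearing a defined genetic alteration is measured after compound treatment. Inhibition is expressed relative to vehicle-only controls.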

[14] = NCI Yeast Anticancer Drug Screen. Data for the rad18 strain (AID 177); settings: S. cerevisiae rad18 mutant growth inhibition, active compounds read high
How it was run: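 Growth of the mutant yeast strain after compound exposure, normalised to vehicle-only cultures.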

[15] = at 5.0 µM (retest, dose inferred, filed as 0.5)
[16] = at 50.0 µM (retest, dose inferred, filed as 5.0)

Structure (SMILES): N#Cc1ccc([Se]c2ccccc2)cc1
- growth inhibition [1, 15]: 91% (active)
- growth inhibition [1, 16]: 96% (active)
- growth inhibition ([1]; at 50.0 µM): 73.9% (active)
- growth inhibition [2, 15]: 95% (active)
- growth inhibition [2, 16]: 96% (active)
- growth inhibition ([2]; at 50.0 µM): 54.1%
- growth inhibition [3, 15]: -1%
- growth inhibition [3, 16]: 67%
- growth inhibition ([3]; at 50.0 µM): 72.3% (active)
- growth inhibition [4, 15]: 33%
- growth inhibition [4, 16]: 73% (active)
- growth inhibition ([4]; at 50.0 µM): 57%
- growth inhibition [5, 15]: 40%
- growth inhibition [5, 16]: 84% (active)
- growth inhibition ([5]; at 50.0 µM): 77.9% (active)
- growth inhibition ([6]; at 1.2 µM): 10%
- growth inhibition ([6]; at 3.7 µM): 13%
- growth inhibition ([6]; at 11.0 µM): 6%
- growth inhibition ([6]; at 33.0 µM): 28%
- growth inhibition ([6]; at 100.0 µM): 63%
- growth inhibition [7, 15]: 89% (active)
- growth inhibition [7, 16]: 97% (active)
- growth inhibition ([7]; at 50.0 µM): 56%

Structure (SMILES): CC(C)(Br)C(=O)C(Br)Br
- growth inhibition [1, 15]: 97% (active)
- growth inhibition [1, 16]: 99% (active)
- growth inhibition ([1]; at 50.0 µM): 86.3% (active)
- growth inhibition [2, 15]: 100% (active)
- growth inhibition [2, 16]: 99% (active)
- growth inhibition ([2]; at 50.0 µM): 89% (active)
- growth inhibition [3, 15]: 98% (active)
- growth inhibition [3, 16]: 99% (active)
- growth inhibition ([3]; at 50.0 µM): 89.7% (active)
- growth inhibition [4, 15]: 95% (active)
- growth inhibition [4, 16]: 99% (active)
- growth inhibition ([4]; at 50.0 µM): 88.8% (active)
- growth inhibition [5, 15]: 100% (active)
- growth inhibition [5, 16]: 99% (active)
- growth inhibition ([5]; at 50.0 µM): 88.7% (active)
- growth inhibition [7, 15]: 98% (active)
- growth inhibition [7, 16]: 98% (active)

Structure (SMILES): NC(C(=O)O)c1ccccc1Cl (stereo not given)
- growth inhibition [1, 15]: -161%
- growth inhibition [1, 16]: -142%
- growth inhibition ([1]; at 50.0 µM): 21%
- growth inhibition [2, 15]: -51%
- growth inhibition [2, 16]: -48%
- growth inhibition ([2]; at 50.0 µM): 1.65%
- growth inhibition [3, 15]: -64%
- growth inhibition [3, 16]: -57%
- growth inhibition ([3]; at 50.0 µM): -2.5%
- growth inhibition [4, 15]: -61%
- growth inhibition [4, 16]: -56%
- growth inhibition ([4]; at 50.0 µM): 73.1% (active)
- growth inhibition [5, 15]: -68%
- growth inhibition [5, 16]: -69%
- growth inhibition ([5]; at 50.0 µM): -3.55%

Structure (SMILES): CN(C)c1ccc(N=Cc2c([O-])ccc3ccccc23)cc1.[C-]#[O+].[C-]#[O+].[Ir]
- growth inhibition [1, 15]: 1%
- growth inhibition [1, 16]: 1%
- growth inhibition ([1]; at 50.0 µM): 83.4% (active)
- growth inhibition [2, 15]: 15%
- growth inhibition [2, 16]: 15%
- growth inhibition ([2]; at 50.0 µM): 60.4%
- growth inhibition [3, 15]: -17%
- growth inhibition [3, 16]: -17%
- growth inhibition ([3]; at 50.0 µM): 78.3% (active)
- growth inhibition [4, 15]: 3%
- growth inhibition [4, 16]: 3%
- growth inhibition ([4]; at 50.0 µM): 77.1% (active)
- growth inhibition [5, 15]: 2%
- growth inhibition [5, 16]: 2%
- growth inhibition ([5]; at 50.0 µM): 82.5% (active)

Structure (SMILES): CNCC(O)c1ccc(O)c(O)c1.[Pt].c1ccc([PH+](c2ccccc2)c2ccccc2)cc1.c1ccc([PH+](c2ccccc2)c2ccccc2)cc1
- growth inhibition ([8]; at 1.2 µM): -1%
- growth inhibition ([8]; at 3.7 µM): -2%
- growth inhibition ([8]; at 11.0 µM): -2%
- growth inhibition ([8]; at 33.0 µM): 8%
- growth inhibition ([8]; at 100.0 µM): 53%
- growth inhibition ([9]; at 1.2 µM): 2%
- growth inhibition ([9]; at 3.7 µM): -3%
- growth inhibition ([9]; at 11.0 µM): -21%
- growth inhibition ([9]; at 33.0 µM): 11%
- growth inhibition ([9]; at 100.0 µM): 93% (active)
- growth inhibition ([1]; at 1.2 µM): -1%
- growth inhibition ([1]; at 3.7 µM): -3%
- growth inhibition [1, 15]: -8%
- growth inhibition ([1]; at 11.0 µM): -1%
- growth inhibition ([1]; at 33.0 µM): 96% (active)
- growth inhibition [1, 16]: 99% (active)
- growth inhibition ([1]; at 50.0 µM): 99% (active)
- growth inhibition ([1]; at 100.0 µM): 96% (active)
- growth inhibition ([2]; at 1.2 µM): 3%
- growth inhibition ([2]; at 3.7 µM): 6%
- growth inhibition [2, 15]: -8%
- growth inhibition ([2]; at 11.0 µM): 4%
- growth inhibition ([2]; at 33.0 µM): 65%
- growth inhibition [2, 16]: 99% (active)
- growth inhibition ([2]; at 50.0 µM): 98.8% (active)
- growth inhibition ([2]; at 100.0 µM): 97% (active)
- growth inhibition ([10]; at 1.2 µM): -1%
- growth inhibition ([10]; at 3.7 µM): -3%
- growth inhibition ([10]; at 11.0 µM): 4%
- growth inhibition ([10]; at 33.0 µM): 98% (active)
- growth inhibition ([10]; at 100.0 µM): 96% (active)
- growth inhibition [3, 15]: -2%
- growth inhibition [3, 16]: -7%
- growth inhibition ([3]; at 50.0 µM): 99.1% (active)
- growth inhibition ([11]; at 1.2 µM): 0%
- growth inhibition ([11]; at 3.7 µM): -8%
- growth inhibition ([11]; at 11.0 µM): 3%
- growth inhibition ([11]; at 33.0 µM): 93% (active)
- growth inhibition ([11]; at 100.0 µM): 96% (active)
- growth inhibition [4, 15]: 17%
- growth inhibition [4, 16]: 99% (active)
- growth inhibition ([4]; at 50.0 µM): 98.8% (active)
- growth inhibition ([5]; at 1.2 µM): 0%
- growth inhibition ([5]; at 3.7 µM): 1%
- growth inhibition [5, 15]: -18%
- growth inhibition ([5]; at 11.0 µM): -3%
- growth inhibition ([5]; at 33.0 µM): 75% (active)
- growth inhibition [5, 16]: 99% (active)
- growth inhibition ([5]; at 50.0 µM): 98.8% (active)
- growth inhibition ([5]; at 100.0 µM): 96% (active)
- growth inhibition ([6]; at 1.2 µM): -2%
- growth inhibition ([6]; at 3.7 µM): -2%
- growth inhibition ([6]; at 11.0 µM): 8%
- growth inhibition ([6]; at 33.0 µM): 98% (active)
- growth inhibition ([6]; at 100.0 µM): 98% (active)
- growth inhibition ([12]; at 1.2 µM): -3%
- growth inhibition ([12]; at 3.7 µM): -1%
- growth inhibition ([12]; at 11.0 µM): 8%
- growth inhibition ([12]; at 33.0 µM): 91% (active)
- growth inhibition ([12]; at 100.0 µM): 97% (active)
- growth inhibition ([13]; at 1.2 µM): 2%
- growth inhibition ([13]; at 3.7 µM): 4%
- growth inhibition ([13]; at 11.0 µM): 15%
- growth inhibition ([13]; at 33.0 µM): 86% (active)
- growth inhibition ([13]; at 100.0 µM): 97% (active)
- growth inhibition [7, 15]: 13%
- growth inhibition [7, 16]: 99% (active)
- growth inhibition ([7]; at 50.0 µM): 99% (active)
- growth inhibition ([14]; at 1.2 µM): 0%
- growth inhibition ([14]; at 3.7 µM): 2%
- growth inhibition ([14]; at 11.0 µM): 19%
- growth inhibition ([14]; at 33.0 µM): 80% (active)
- growth inhibition ([14]; at 100.0 µM): 96% (active)

Structure (SMILES): COC(COC(N)=O)C1=C(N2CC2)C(=O)C(C)=C(N2CC2)C1=O (stereo not given)
- growth inhibition [1, 15]: 47%
- growth inhibition [1, 16]: 98% (active)
- growth inhibition ([1]; at 50.0 µM): 66.1%
- growth inhibition [2, 15]: 39%
- growth inhibition [2, 16]: 99% (active)
- growth inhibition ([2]; at 50.0 µM): 71.2% (active)
- growth inhibition [3, 15]: 50%
- growth inhibition [3, 16]: 99% (active)
- growth inhibition ([3]; at 50.0 µM): 43.3%
- growth inhibition [4, 15]: 40%
- growth inhibition [4, 16]: 98% (active)
- growth inhibition ([4]; at 50.0 µM): 50.6%
- growth inhibition [5, 15]: 42%
- growth inhibition [5, 16]: 99% (active)
- growth inhibition ([5]; at 50.0 µM): 24.9%
- growth inhibition [7, 15]: 76% (active)
- growth inhibition [7, 16]: 97% (active)

Structure (SMILES): O=C1C(Br)=CC2(C=C1Br)CCNc1c(O)c3c4c(c12)=NCCC=4C=N3
- growth inhibition [1, 15]: 31%
- growth inhibition [1, 16]: 72% (active)
- growth inhibition ([1]; at 50.0 µM): 57.9%
- growth inhibition [2, 15]: 15%
- growth inhibition [2, 16]: 44%
- growth inhibition ([2]; at 50.0 µM): 46.5%
- growth inhibition [3, 15]: 17%
- growth inhibition [3, 16]: 71% (active)
- growth inhibition ([3]; at 50.0 µM): 54.2%
- growth inhibition [4, 15]: -1%
- growth inhibition [4, 16]: 50%
- growth inhibition ([4]; at 50.0 µM): 24.9%
- growth inhibition [5, 15]: -14%
- growth inhibition [5, 16]: 78% (active)
- growth inhibition ([5]; at 50.0 µM): 49.6%

— PubChem BioAssay (NCI)
